Seven compounds from PubChem BioAssay (NCATS) can be followed below.

Several values for one entry are separate records, joined by “and”; a condition that tells them apart may be missing. Identical values can stand only once. Inconclusive results are not listed. Activity calls are given as the source filed them. Unless noted, calls follow the shape of the dose curve; as a rule, active = well fitted curve in the direction sought with a large enough effect; inconclusive = small, poorly fitted or top-dose-only effect, or another doubt; inactive = no such curve, though single readings can be large; an effect the other way counts as inactive or inconclusive.

In assay [1] the test system is Zika virus NS2B-NS3 protease. The experiment in a line: Primary screen GU AMC qHTS for Zika virus inhibitors (AID 1347154).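 Also: 0% = no-inhibitor control and -100% = no-enzyme control; nearly all actives have a fitted effect of over 70% in size.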 Summed up: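 Unlinked Zika NS2B hydrophilic domain/NS3 protease domain noncovalent complex (25 nM final) in 10 mM Tris-HCl pH 8.0, 0.01% Tween 20, with AMC peptide substrate. Fluorescence (ex 340, em 450 nm) change over 15 min, room temperature; percent inhibition fitted to 4-parameter Hill equation.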

Assay [2] is described as follows: Primary qHTS for small molecule stabilizers of the endoplasmic reticulum resident proteome: Secreted ER Calcium Modulated Protein (SERCaMP) assay (AID 1508630). Also: % is scaled to controls: 0 for no effect and ±100 for the full control effect. Summed up: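 The SH-SY5Y reporter protocol was run at 3 concentrations up to 38.3 uM (primary) or 11 concentrations (follow-up): 16 h compound, 100 nM thapsigargin for 4 h, then extracellular luciferase luminescence.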
On the technique in general: In qHTS, concentration-response curves come from the screen itself.

Assay [3] can be described thus: AP1 Signaling Pathway (AID 357; active = well fitted curve in either direction with a large enough effect, not every such curve was filed as active;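 also: ME-180 reporter cells stimulated with EGF at its EC50 level; % is scaled to controls: 0 for no effect and ±100 for the full control effect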). Put shortly: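 Cells are seeded overnight, exposed to compound titrations and an EC50 level of EGF for 5 hours at 37 °C, then loaded with CCF4 dye for 2.5 hours. Beta-lactamase activity under the AP-1 element is read as a blue/green ratio.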
Assay [4] is described as follows: NFAT Signaling Pathway (AID 444; active = well fitted curve in either direction with a large enough effect, not every such curve was filed as active;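 also: carbachol stimulus at about its EC50 of 1 µM final; % is scaled to controls: 0 for no effect and ±100 for the full control effect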). To be noted: Jurkat NFAT-bla M1, carbachol, beta-lactamase ratio, 5 h; at 17.2 µM (top of the series). Put shortly: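 Jurkat cells carrying an NFAT-driven β-lactamase reporter and co-transfected muscarinic M1 receptor were treated with compound plus carbachol (1 uM final, an EC50 level) for 5 h at 37 °C. CCF4 loading followed for 1 h at RT; 460/530 nm ratio gave %activity.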

The nature of assay [5]: Stat Signaling Pathway (AID 446; active = well fitted curve in either direction with a large enough effect, not every such curve was filed as active;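 also: ME-180 cervical cancer cells given 40 pM IL-6 alongside compound; SIE-controlled beta-lactamase reporter measured as 460/530 nm FRET emission ratio; % is scaled to controls: 0 for no effect and ±100 for the full control effect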). Summed up: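 Overnight-plated ME-180 cells bearing a STAT Inducible Element beta-lactamase reporter; 5 h co-exposure to compound and 40 pM IL-6; values normalized to 300 pM IL-6 and 125 nM JAK inhibitor controls.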
Assay [6] concerns the target Cytochrome P450 3A4 (Homo sapiens) (UniProt P08684). The experiment in a line: qHTS Assay for Activators of Cytochrome P450 3A4 (AID 885). Also: nearly all actives have a fitted effect of over 65% in size. Put shortly: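 Using 20nM recombinant human CYP3A4 in potassium phosphate (200mM), substrate Luciferin-PPXE at 25uM, luminescent luciferin detection followed a 60-min RT NADPH reaction; data scaled to 57 uM ketoconazole.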
A short description of assay [7]: Confirmation and Secondary Assay for Modulators of Hemoglobin Beta Chain Splicing at IVS2 705 locus (AID 930).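 Also: HeLa cells stably expressing the EGFP-705 splicing reporter; GFP fluorescence per well restored by corrected splicing of the IVS2-705 intron in EGFP; % of control where 0% means no effect.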 Put shortly: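 Stable HeLa line with EGFP disrupted by mutant beta-globin intron 2 (705). Overnight attachment, then 2 days of compound at 37C, 5% CO2. Signal: peak GFP intensity summed over objects 5-250 µm.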
Assay [8] can be described thus: qHTS Assay for Lipid Storage Modulators (AID 1519; calls by dose curve; also: potency is read from the fitted curve at half-maximal effect). The settings on record: Drosophila S3 cells, BODIPY lipid droplet/cell ratio, laser cytometry, cells loaded with oleic acid. Put shortly:
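Cells seeded at 5,000 per well were treated with compounds over a concentration series and loaded with oleic acid (400 uM, as added). Lipid droplet fluorescence (488 nm excitation, 500-530 nm channel) was read by laser-scanning cytometry and normalized to 20 uM Triacsin C.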

Assay [9] deals with Glucocorticoid receptor (Homo sapiens) (UniProt P04150). The experiment in a line: GR-GFP Redistribution (AID 450;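 active = compounds whose dose series gives a full or clear partial fitted curve of increased nuclear translocation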; also: potency is read from the fitted curve at half-maximal effect). The settings on record: U2OS GR-GFP nuclear translocation, laser cytometry, 2 h.
Sequence of Glucocorticoid receptor (Homo sapiens) (P04150 whole entry, looked up): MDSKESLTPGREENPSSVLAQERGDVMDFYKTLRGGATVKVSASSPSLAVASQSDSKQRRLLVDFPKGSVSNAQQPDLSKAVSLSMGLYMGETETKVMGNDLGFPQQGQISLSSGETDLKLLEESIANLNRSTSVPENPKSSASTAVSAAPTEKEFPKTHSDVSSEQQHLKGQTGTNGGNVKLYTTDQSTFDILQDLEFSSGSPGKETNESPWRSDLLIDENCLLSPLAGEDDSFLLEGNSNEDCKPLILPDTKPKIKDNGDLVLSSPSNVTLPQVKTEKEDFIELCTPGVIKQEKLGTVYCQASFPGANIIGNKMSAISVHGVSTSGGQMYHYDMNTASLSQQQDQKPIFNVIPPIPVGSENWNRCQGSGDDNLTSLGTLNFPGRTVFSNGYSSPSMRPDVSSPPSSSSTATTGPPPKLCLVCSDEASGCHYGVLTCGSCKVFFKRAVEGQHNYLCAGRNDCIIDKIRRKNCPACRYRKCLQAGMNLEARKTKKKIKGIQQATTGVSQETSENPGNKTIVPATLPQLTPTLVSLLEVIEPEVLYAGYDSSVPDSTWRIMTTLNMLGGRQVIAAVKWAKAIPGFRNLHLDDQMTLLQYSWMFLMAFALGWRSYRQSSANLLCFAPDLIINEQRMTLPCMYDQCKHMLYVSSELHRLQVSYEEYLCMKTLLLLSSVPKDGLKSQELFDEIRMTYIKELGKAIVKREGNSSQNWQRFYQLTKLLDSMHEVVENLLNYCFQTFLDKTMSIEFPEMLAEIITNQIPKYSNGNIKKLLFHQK
For assay [10] the target is unchanged. The assay can be described thus: GR-EFC Redistribution (AID 451; calls by dose curve; also: potency is read from the fitted curve at half-maximal effect). The settings on record: CHO-K1 GR-EFC translocation, beta-gal luminescence, 2 h. Put shortly:
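CHO-K1 cells stably expressing nuclear-localized β-gal enzyme acceptor and GR fused C-terminally to the enzyme donor fragment; ligand-driven nuclear translocation restores β-gal by complementation. Compounds titrated up to 46 uM final, 2 h at 37 °C; luminescence read.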

The target in assay [11] is 3',5'-cyclic-AMP phosphodiesterase 4B (Homo sapiens) (UniProt Q07343). The assay can be described thus: qHTS Assay for Inhibitors of PDE-IV (AID 607; active = well fitted activation curve with a large enough effect in the main read-out, with a control signal flat, not every such curve was filed as active; also: % of control where 0% means no effect). Put shortly: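 Live HEK293 cells with a modified cyclic nucleotide-gated (CNG) channel report intracellular cAMP via membrane-potential dye fluorescence (ex 535/em 590 nm). Endogenous PDE-IV was targeted. Compounds were tested at up to 22.9 uM final; RO 20-1724 100 uM served as control.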
Sequence of 3',5'-cyclic-AMP phosphodiesterase 4B (Homo sapiens) (Q07343 whole entry, looked up): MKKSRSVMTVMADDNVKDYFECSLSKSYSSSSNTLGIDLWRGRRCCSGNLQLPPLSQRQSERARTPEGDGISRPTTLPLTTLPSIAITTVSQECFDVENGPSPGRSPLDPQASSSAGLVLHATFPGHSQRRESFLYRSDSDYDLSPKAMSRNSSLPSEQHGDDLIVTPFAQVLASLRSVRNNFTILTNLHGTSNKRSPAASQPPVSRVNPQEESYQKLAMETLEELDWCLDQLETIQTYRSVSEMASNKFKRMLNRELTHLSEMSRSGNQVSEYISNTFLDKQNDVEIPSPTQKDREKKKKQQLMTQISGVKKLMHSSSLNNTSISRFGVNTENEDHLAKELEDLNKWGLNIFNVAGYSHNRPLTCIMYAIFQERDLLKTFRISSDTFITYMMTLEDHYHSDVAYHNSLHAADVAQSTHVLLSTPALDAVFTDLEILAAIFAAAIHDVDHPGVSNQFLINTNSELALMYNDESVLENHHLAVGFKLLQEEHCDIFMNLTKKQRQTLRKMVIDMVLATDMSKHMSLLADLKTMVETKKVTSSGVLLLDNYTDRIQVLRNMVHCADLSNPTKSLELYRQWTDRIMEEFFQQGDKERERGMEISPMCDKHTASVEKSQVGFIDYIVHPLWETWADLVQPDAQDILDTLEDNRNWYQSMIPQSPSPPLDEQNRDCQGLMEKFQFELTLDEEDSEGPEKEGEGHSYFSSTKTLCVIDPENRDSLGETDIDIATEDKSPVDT

The target of assay [12] is Guanine nucleotide-binding protein G(i) subunit alpha-1 (Homo sapiens) (UniProt P63096). The assay can be described thus: qHTS Assay for Inhibitors of RGS12 GoLoco Motif Activity (Green Fluorophore) (AID 879).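 Also: 0% = labeled peptide with Gαi1 and full inhibition = labeled peptide alone without protein; negative values mean loss of peptide binding seen as reduced polarization.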 Summed up: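 A drop in FITC polarization marked displacement of the FITC-tagged RGS12 GoLoco peptide (10 nM) from Gαi1 (50 nM). Compounds were incubated 10 min at room temperature in Tris pH 7.5 buffer containing 150 mM NaCl, 0.1 mM GDP and 0.05% NP40; unlabeled peptide titration served as control.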
Sequence of Guanine nucleotide-binding protein G(i) subunit alpha-1 (Homo sapiens) (P63096 whole entry, looked up): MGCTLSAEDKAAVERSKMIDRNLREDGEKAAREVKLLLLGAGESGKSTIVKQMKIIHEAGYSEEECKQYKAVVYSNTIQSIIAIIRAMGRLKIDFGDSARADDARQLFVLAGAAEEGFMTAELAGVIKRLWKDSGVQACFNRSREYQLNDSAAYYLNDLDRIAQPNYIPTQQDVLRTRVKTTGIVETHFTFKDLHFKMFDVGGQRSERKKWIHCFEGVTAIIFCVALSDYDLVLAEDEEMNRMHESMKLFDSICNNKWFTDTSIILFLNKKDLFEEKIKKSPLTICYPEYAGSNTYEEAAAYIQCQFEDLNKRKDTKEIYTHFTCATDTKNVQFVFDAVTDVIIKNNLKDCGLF

Assay [13] deals with Cytochrome P450 3A4 (Homo sapiens) (UniProt P08684). The assay can be described thus: qHTS Assay for Inhibitors and Substrates of Cytochrome P450 3A4 (AID 884). Also: % is scaled to controls: 0 for no effect and ±100 for the full control effect; nearly all actives have a fitted effect of over 50% in size. Put shortly:
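Luminescent readout of luciferin produced by CYP3A4 (20 nM) dealkylation of Luciferin-PPXE, 25 uM (its KM). NADPH-driven reaction ran 60 min at RT after 10 min compound preincubation; data scaled to 57 uM ketoconazole as 100% inhibition.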

For assay [14], the target named is Cytochrome P450 2C19 (Homo sapiens) (UniProt P33261). The experiment in a line: qHTS Assay for Inhibitors and Substrates of Cytochrome P450 2C19 (AID 899). Also: % is scaled to controls: 0 for no effect and ±100 for the full control effect; nearly all actives have a fitted effect of over 60% in size. Put shortly:
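In 50mM KPO4, the reaction held 5nM enzyme and KM-level (10uM) Luciferin-H EGE; it ran 60 min at 37C after NADPH regeneration and a 10 min compound preincubation. Luminescence values were scaled to 57uM ketoconazole as complete inhibition.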

Assay [15] is described as follows: qHTS Assay for Identification of Small Molecule Agonists for Thrombopoietin (TPO) Signaling Pathway (AID 917). Also: % is scaled to controls: 0 for no effect and ±100 for the full control effect. Put shortly: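 Quantitative HTS for pathway activators: compounds were pin-transferred onto IL-3-starved Ba/F3 cells expressing human TPO receptor, TPO was added at its EC50 (26 pM final), and after 24 hrs at 37 C reporter luciferase was measured.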
Assay [16] concerns the target Muscarinic acetylcholine receptor M1 (Rattus norvegicus) (UniProt P08482). The experiment in a line: qHTS Assay for Antagonists of Acetylcholine Muscarinic M1 Receptor: Kinetic Measurement of Intracellular Calcium Response (AID 943).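 Also: Fluo-4 calcium signal as peak divided by basal fluorescence over 4 min; nearly all actives have a fitted effect of over 75% in size.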 Summed up: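 Quantitative HTS in CHO-M1 (rat receptor) cells: 10 min compound exposure ahead of 100 nM carbachol, Fluo-4 fluorescence followed 4 min, value expressed as peak-to-basal ratio.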

For assay [17] the target is unchanged. The assay can be described thus: qHTS Assay for Antagonists of Acetylcholine Muscarinic M1 Receptor: Measurement of IP-One Response (AID 944). Also: nearly all actives have a fitted effect of over 75% in size. Summed up:
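Antagonism was measured as loss of carbachol-driven (EC80) IP1 accumulation in CHO cells carrying rat M1, using a homogeneous IP-One TR-FRET kit read at 620 and 665 nm.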

Assay [18] concerns the target Pyruvate kinase (Leishmania mexicana) (UniProt Q27686). The experiment in a line: qHTS Validation Assay for Inhibitors of Leishmania Mexicana Pyruvate Kinase (AID 945).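 Also: 0% = DMSO only neutral control wells.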 Put shortly: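 Mutant LmPYK (E451W), 0.2 nM, plus 0.5 mM PEP and 0.1 mM ADP in 50 mM imidazole pH 7.2 containing 0.01% Tween 20 and 0.05% BSA. Incubated 1 h at room temperature; luminescence via PKLight, normalized to DMSO.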

Assay [19] concerns the target Alpha-galactosidase (Coffea arabica) (UniProt Q42656). The experiment in a line: Counterscreen for Glucocerebrosidase Inhibitors: qHTS Assay for Coffee Bean alpha-Galactosidase at pH 4.5 (AID 957).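 Also: plate controls were enzyme alone for no effect and no enzyme for full effect.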 Summed up: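 Quantitative HTS of compounds (0.7 nM to 77 uM) against coffee bean alpha-galactosidase at pH 4.5, measuring 4-methylumbelliferone fluorescence released from 80 uM substrate.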
On the technique in general: The purpose of a counterscreen is to sort out artefacts and off-target activity.

The target of assay [20] is Alpha-galactosidase A (Homo sapiens) (UniProt P06280). The experiment in a line: Counterscreen for Glucocerebrosidase Inhibitors: qHTS Assay for Human alpha-Galactosidase at pH 4.5 (AID 992). Also: 0% is about no effect. Put shortly: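 Each compound is preincubated briefly with 2 nM enzyme before substrate addition (80 uM); plates then sit 20 min at ambient temperature, are quenched with 1M NaOH/1M glycine, and read fluorometrically.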
Sequence of Alpha-galactosidase A (Homo sapiens) (P06280 whole entry, looked up): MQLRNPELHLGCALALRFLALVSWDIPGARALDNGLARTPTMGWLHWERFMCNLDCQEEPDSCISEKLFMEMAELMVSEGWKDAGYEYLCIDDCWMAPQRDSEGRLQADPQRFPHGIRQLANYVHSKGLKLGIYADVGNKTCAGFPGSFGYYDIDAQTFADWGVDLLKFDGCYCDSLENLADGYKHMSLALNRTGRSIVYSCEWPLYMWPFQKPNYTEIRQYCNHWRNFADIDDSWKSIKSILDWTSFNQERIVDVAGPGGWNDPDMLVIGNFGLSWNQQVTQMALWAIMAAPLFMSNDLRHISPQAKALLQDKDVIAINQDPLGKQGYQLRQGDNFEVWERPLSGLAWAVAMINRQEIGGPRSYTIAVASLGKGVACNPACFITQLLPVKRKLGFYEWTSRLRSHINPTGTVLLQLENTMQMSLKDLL

For assay [21], the target named is alpha-glucosidase (Oryza sativa, rice) (UniProt Q653V4). The assay can be described thus: Counterscreen for Glucocerebrosidase Inhibitors: qHTS Assay for Rice alpha-Glucosidase at pH 5.0 (AID 997).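 Also: 0% = full activity with enzyme and -100% = basal without enzyme.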 Summed up:
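Endpoint fluorogenic assay at pH 5.0: compounds (0.7 nM to 77 uM) titrated against 4 nM rice enzyme and 400 uM 4-MU-alpha-glucoside for 20 min at room temperature; NaOH/glycine stop, read ex 365/em 440 nm, Hill-fitted AC50.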

Assay [22] concerns the target Alpha-galactosidase (Coffea arabica) (UniProt Q42656). The assay can be described thus: Counterscreen for Glucocerebrosidase Inhibitors: qHTS Assay for Coffee Bean alpha-Galactosidase at pH 5.9 (AID 998).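 Also: plate controls were uninhibited enzyme for no effect and no-enzyme basal signal for full effect.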 Put shortly:
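In 50 mM citric acid pH 5.9 with 0.005% Tween-20, coffee bean enzyme hydrolyses 80 uM 4-MU alpha-D-galactopyranoside over 20 min at RT. Activity is normalized to controls; AC50 comes from Hill-modelled concentration-response data.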

Assay [23] addresses Ubiquitin carboxyl-terminal hydrolase 1 (Homo sapiens) (UniProt O94782). The experiment in a line: Inhibitors of USP1/UAF1: Pilot qHTS (AID 504865).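 Also: rhodamine fluorescence freed from ubiquitin-rhodamine substrate followed over time; top concentration of the series differs between compounds; % is scaled to controls: 0 for no effect and ±100 for the full control effect; nearly all actives have a fitted effect of over 35% in size.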 Summed up: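 Kinetic fluorescence assay: 1nM USP1/UAF1, 15 min compound preincubation, then 150nM Ub-Rho; 480/540 nm.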
Assay [24] addresses DNA dC->dU-editing enzyme APOBEC-3G (Homo sapiens) (UniProt Q9HC16). The experiment in a line: qHTS for inhibitors of Vif-A3G interactions: Validation (AID 588379). Also: 0% is about no effect. Put shortly:
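Yellow fluorescence (Ex 488, Em 500-530) of Vif-coexpressing HeLa A3G-eYFP cells, scanned by Acumen cytometer, reports blocked A3G degradation. Cells plated at 700/well overnight at 37 deg C before compound addition, then a further overnight compound incubation at 37 deg C.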

Setting [25] is: measured here: cell count channel max response.
Where [26] appears, read: measured here: lipid channel max response.

Sequence of DNA dC->dU-editing enzyme APOBEC-3G (Homo sapiens) (Q9HC16 whole entry, looked up): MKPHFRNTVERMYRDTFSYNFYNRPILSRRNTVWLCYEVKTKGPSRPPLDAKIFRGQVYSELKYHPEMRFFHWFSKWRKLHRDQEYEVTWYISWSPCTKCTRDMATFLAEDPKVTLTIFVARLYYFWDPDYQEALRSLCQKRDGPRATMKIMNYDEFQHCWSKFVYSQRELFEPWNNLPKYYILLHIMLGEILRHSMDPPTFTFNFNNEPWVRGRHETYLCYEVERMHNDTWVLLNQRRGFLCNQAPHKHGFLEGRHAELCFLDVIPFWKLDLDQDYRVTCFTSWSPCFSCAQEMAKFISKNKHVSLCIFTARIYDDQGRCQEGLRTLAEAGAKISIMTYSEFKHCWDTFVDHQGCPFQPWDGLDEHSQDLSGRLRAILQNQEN
Sequence of Cytochrome P450 3A4 (Homo sapiens) (P08684 whole entry, looked up): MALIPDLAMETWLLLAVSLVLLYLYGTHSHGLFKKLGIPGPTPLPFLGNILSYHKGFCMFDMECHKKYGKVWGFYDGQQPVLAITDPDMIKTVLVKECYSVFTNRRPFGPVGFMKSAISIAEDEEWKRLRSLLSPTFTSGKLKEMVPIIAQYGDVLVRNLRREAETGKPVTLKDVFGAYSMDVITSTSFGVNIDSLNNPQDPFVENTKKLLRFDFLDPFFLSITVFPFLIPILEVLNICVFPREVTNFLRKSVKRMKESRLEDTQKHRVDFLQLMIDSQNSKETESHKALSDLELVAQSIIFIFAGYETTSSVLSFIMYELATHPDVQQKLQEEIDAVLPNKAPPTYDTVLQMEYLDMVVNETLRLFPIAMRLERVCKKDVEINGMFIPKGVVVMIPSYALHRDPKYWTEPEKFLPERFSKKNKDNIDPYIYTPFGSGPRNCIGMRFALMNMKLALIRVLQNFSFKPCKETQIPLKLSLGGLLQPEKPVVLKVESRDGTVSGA
Sequence of Muscarinic acetylcholine receptor M1 (Rattus norvegicus) (P08482 whole entry, looked up): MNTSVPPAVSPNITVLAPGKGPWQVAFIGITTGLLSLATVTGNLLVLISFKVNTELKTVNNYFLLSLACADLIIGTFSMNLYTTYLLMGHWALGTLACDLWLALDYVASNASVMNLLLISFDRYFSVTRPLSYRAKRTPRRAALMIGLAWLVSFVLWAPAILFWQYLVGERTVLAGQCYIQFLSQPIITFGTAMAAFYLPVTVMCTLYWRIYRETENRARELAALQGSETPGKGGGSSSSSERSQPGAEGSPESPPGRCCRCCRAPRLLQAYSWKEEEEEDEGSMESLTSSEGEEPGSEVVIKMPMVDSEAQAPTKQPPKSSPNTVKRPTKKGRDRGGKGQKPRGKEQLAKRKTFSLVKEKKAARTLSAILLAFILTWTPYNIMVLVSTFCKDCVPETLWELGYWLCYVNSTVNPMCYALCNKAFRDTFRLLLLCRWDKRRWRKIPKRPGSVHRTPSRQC
Sequence of Alpha-galactosidase (Coffea arabica) (Q42656 whole entry, looked up): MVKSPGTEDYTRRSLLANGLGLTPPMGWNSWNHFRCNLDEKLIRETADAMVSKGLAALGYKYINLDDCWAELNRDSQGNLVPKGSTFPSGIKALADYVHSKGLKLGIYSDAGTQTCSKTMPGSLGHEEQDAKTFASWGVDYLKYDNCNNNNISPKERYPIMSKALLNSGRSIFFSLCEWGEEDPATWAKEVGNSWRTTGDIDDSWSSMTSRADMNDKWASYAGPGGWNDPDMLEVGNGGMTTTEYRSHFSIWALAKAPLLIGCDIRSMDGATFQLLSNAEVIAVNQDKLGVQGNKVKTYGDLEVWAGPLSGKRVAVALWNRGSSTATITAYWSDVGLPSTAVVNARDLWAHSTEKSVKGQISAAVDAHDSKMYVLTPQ
Sequence of Cytochrome P450 2C19 (Homo sapiens) (P33261 whole entry, looked up): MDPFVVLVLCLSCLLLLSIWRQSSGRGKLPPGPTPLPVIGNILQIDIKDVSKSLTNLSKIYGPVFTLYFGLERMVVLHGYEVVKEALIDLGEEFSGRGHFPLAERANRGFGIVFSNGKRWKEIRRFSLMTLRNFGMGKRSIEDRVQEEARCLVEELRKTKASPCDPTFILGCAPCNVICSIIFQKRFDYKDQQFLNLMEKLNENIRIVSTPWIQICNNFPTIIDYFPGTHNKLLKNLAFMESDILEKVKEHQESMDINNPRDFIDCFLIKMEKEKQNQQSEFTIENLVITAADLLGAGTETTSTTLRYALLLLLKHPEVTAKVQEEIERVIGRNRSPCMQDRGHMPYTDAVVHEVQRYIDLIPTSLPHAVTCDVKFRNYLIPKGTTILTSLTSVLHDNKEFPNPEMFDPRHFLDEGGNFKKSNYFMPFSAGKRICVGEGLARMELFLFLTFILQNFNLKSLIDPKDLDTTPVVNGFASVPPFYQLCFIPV

`CCOC(=O)CN1C(=O)CC(C[C@@H](O)C2C[C@@H](C)C[C@H](C)C2=O)CC1=O` (stereo partly specified): the Potency result in assay [1] and in assay [2] was “inactive” each time.

Regarding `Nc1ncnc2c1ncn2[C@@H]1O[C@H](COP(=O)(O)CP(=O)(O)O)[C@@H](O)[C@H]1O`, the Potency result in assay [1] and in assay [2] was “inactive” throughout.

Turning to `NCC(CC(=O)O)c1ccc(Cl)s1` (stereo unspecified), the Potency entry in assay [1] and in [2] was “inactive” in each case.

Consider `COc1ccc2[nH]cc(CCNCc3ccc(Br)cc3)c2c1`, for which the Potency result in assay [1] and in assay [2] was “inactive” throughout.

As to `CN1CCN(C(=O)OC2c3nccnc3C(=O)N2c2ccc(Cl)cn2)CC1` (stereo unspecified), the result in assay [3] and in [5] was inactive. Besides, the activity change, negative = inhibition in assay [4] is 3% (inactive). The Potency entry in assay [1] and in assay [2] was “inactive” throughout.

As for `CC1OC(=O)C(C(C)C)NC(=O)C(C(C)C)OC(=O)C(C(C)C)NC(=O)C(C)OC(=O)C(C(C)C)NC(=O)C(C(C)C)OC(=O)C(C(C)C)NC(=O)C(C)OC(=O)C(C(C)C)NC(=O)C(C(C)C)OC(=O)C(C(C)C)NC1=O` (stereo unspecified), the Potency result in assay [6], in assay [1] and in assay [2] was “inactive” in each case. In addition, the compound was called inactive in [7]. Also, in [8], the Potency is 316 nM (active). The max response in assay [8] (setting [25]) was 0.207%; in assay [8] (setting [26]), -94.2%.

For `N[C@@]1(C(=O)O)CC[C@H](C(=O)O)C1`, the Potency in assay [9] and in [10] was > 46 µM (inactive) in each case. For the same compound, the Potency entry in assay [11], in [13], in assay [14], in [16], in [17] and in [23] was “inactive” throughout. In addition, the Potency result in assay [24], in assay [1] and in assay [2] was “inactive” in each case. In addition, the outcome in [12], in [15], in assay [18], in [19], in assay [20] and in assay [21] was inactive. In [22], the call was inactive. The activity change, negative = inhibition in [8] (at 57.5 µM (top of the series)) is 1.47% (inactive) and 9.82% (inactive) and 2.9% (inactive). Also, the max response is -9.77% and 22.3% and -1.79% in [8] (setting [25]); -7.89% and 39.1% and -2.3% in [8] (setting [26]).
